Source: PubChem BioAssay (NCI)
About 83,000 compounds went through this panel and 20% of them were active in at least one assay; those are over-represented in the sample as a whole.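 The test compound was applied at a single concentration to cells in 96-well plates for 48 hours, and percent growth was recorded.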 The source made the active and inactive calls. How the source made its calls: active means growth percent below 10; inactive means the rest.

What was measured:
Assay in all cases: NCI-60 one-dose screen, 48 h (100 = growth as untreated, 0 = no growth, -100 = all killed)
Conditions in all cases: 10 µM unless noted
NCI-H23 lung = test system: NCI-H23 lung
NCI-H226 lung = test system: NCI-H226 lung
NCI-H322M lung = test system: NCI-H322M lung
HOP-62 NSCLC = test system: HOP-62 NSCLC
NCI-H460 lung = test system: NCI-H460 lung
NCI-H522 lung = test system: NCI-H522 lung
A549/ATCC NSCLC = test system: A549/ATCC NSCLC
786-0 renal = test system: 786-0 renal
COLO 205 colon = test system: COLO 205 colon

Measured: growth

COc1ccc(-c2nc3cc(C)ccc3n2CC(=O)N=Nc2c(O)[nH]c3ccc(OC)cc23)cc1
active: NCI-H23 lung -65.1% | NCI-H226 lung -66.6% | NCI-H322M lung -4.47% | HOP-62 NSCLC -70.5% | NCI-H460 lung -48% | NCI-H522 lung -40.9% | A549/ATCC NSCLC -49.7% | 786-0 renal -69.3% | COLO 205 colon -68.2%

CCOC(=O)c1ccc(Nc2nc(NN)nc(-c3ccc(F)cc3)c2C#N)cc1
inactive: NCI-H23 lung 110% | NCI-H226 lung 116% | NCI-H322M lung 109% | HOP-62 NSCLC 103% | NCI-H460 lung 112% | NCI-H522 lung 98.5% | A549/ATCC NSCLC 105% | 786-0 renal 103% | COLO 205 colon 119%

CN(C)CCn1c2ccccc2c2nc3cc(C(F)(F)F)ccc3nc21
active: NCI-H460 lung 8.31%
inactive: NCI-H23 lung 34.6% | NCI-H226 lung 53.2% | NCI-H322M lung 40.3% | HOP-62 NSCLC 38.8% | NCI-H522 lung 30.7% | A549/ATCC NSCLC 21.7% | 786-0 renal 32.9% | COLO 205 colon 14%

O=C(C1=CNC(=S)NC1c1ccc(O)cc1)c1cc2ccccc2oc1=O (configuration not stated)
inactive: NCI-H23 lung 102% | NCI-H226 lung 95.7% | NCI-H322M lung 106% | HOP-62 NSCLC 91.4% | NCI-H460 lung 108% | NCI-H522 lung 90% | A549/ATCC NSCLC 101% | 786-0 renal 109% | COLO 205 colon 102%

Cc1cccc(-c2nc(Nc3ccc(C)c(S(N)(=O)=O)c3)c3ccccc3n2)c1
active: NCI-H522 lung -30.5%
inactive: NCI-H23 lung 12.9% | NCI-H226 lung 41.9% | NCI-H322M lung 34% | HOP-62 NSCLC 76.1% | NCI-H460 lung 19% | A549/ATCC NSCLC 26.5% | 786-0 renal 10.8% | COLO 205 colon 37.8%

CC(C)(C)OC(=O)/C=C/c1cccc2c1C(=O)NC(C)(c1cc3cc(Cl)ccc3oc1=O)N2 (configuration not stated)
inactive: NCI-H23 lung 53% | NCI-H226 lung 50.6% | NCI-H322M lung 60.9% | HOP-62 NSCLC 64% | NCI-H460 lung 43.9% | NCI-H522 lung 34.9% | A549/ATCC NSCLC 27.4% | 786-0 renal 54.5% | COLO 205 colon 19.4%

COc1ccc2[nH]c(O)c(N=NC(=O)Cn3c(-c4ccccc4)nc4cc(C)ccc43)c2c1
active: 786-0 renal 4.55%
inactive: NCI-H23 lung 13.4% | NCI-H226 lung 11.7% | NCI-H322M lung 49.5% | HOP-62 NSCLC 47.9% | NCI-H460 lung 44.3% | NCI-H522 lung 57% | A549/ATCC NSCLC 15.3% | COLO 205 colon 64.5%

Cc1c(C(=O)NNC(=O)Nc2ccc(Cl)cc2)nnn1-c1ccc(Br)cc1
inactive: NCI-H23 lung 102% | NCI-H226 lung 103% | NCI-H322M lung 90.3% | HOP-62 NSCLC 97.1% | NCI-H460 lung 107% | NCI-H522 lung 96.4% | A549/ATCC NSCLC 96.9% | 786-0 renal 96.7% | COLO 205 colon 107%

C=C1CCC2C3(C)COC(c4ccc(F)cc4)OC3CCC2(C)C1CC(O)C1=CCOC1=O (configuration not stated)
active: NCI-H522 lung -28.2%
inactive: NCI-H23 lung 51.2% | NCI-H226 lung 58% | NCI-H322M lung 82.1% | HOP-62 NSCLC 81.7% | NCI-H460 lung 93.8% | A549/ATCC NSCLC 59.6% | 786-0 renal 19.4% | COLO 205 colon 22.8%

CCOC(=O)/C=C/c1cccc2c1C(=O)NC(C)(c1cc3cc(Cl)ccc3oc1=O)N2 (configuration not stated)
inactive: NCI-H23 lung 50.9% | NCI-H226 lung 46.1% | NCI-H322M lung 56.4% | HOP-62 NSCLC 55.7% | NCI-H460 lung 47.4% | NCI-H522 lung 33.8% | A549/ATCC NSCLC 47.2% | 786-0 renal 31.4% | COLO 205 colon 31.7%

Cc1ccc(S(=O)(=O)c2nc(S(=O)(=O)c3ccc(C)cc3)c(Cl)s2)cc1
active: NCI-H226 lung 1.5% | NCI-H522 lung -89.5% | 786-0 renal -49.6% | COLO 205 colon -78.6%
inactive: NCI-H23 lung 36.8% | NCI-H322M lung 89.7% | HOP-62 NSCLC 105% | NCI-H460 lung 41.5% | A549/ATCC NSCLC 92.8%

Cn1cc(-c2cc3nc(-c4cn(C)c5ncc(Br)cc45)cc(N)n3n2)c2ccccc21
active: NCI-H23 lung -22.5% | NCI-H226 lung -2.09% | NCI-H322M lung -20.2% | HOP-62 NSCLC -34.5% | NCI-H460 lung -54.6% | NCI-H522 lung -70.6% | A549/ATCC NSCLC 2.3% | 786-0 renal -87.7% | COLO 205 colon -81.4%

Cc1sc2c(c1C)C(c1ccc(Cl)cc1)=N[C@@H](CC(=O)NCCCCCNC(=O)COc1ccc(C3CCC(=O)NC3=O)cc1)c1nnc(C)n1-2 (some centres not stated)
active: NCI-H226 lung 8.38% | NCI-H522 lung 3.85% | COLO 205 colon -61.7%
inactive: NCI-H23 lung 47.3% | NCI-H322M lung 23.7% | HOP-62 NSCLC 16% | NCI-H460 lung 73% | A549/ATCC NSCLC 25.7% | 786-0 renal 26.5%

C=C1CC[C@@H]2[C@]3(C)COC(c4cn[nH]c4-c4cccc(Br)c4)O[C@@H]3CC[C@@]2(C)[C@@H]1C/C=C1/C(=O)OCC1O (some centres not stated)
active: NCI-H23 lung -94.5% | NCI-H226 lung -88.4% | NCI-H322M lung -0.559% | HOP-62 NSCLC -58.3% | NCI-H460 lung -68.9% | NCI-H522 lung -56% | A549/ATCC NSCLC -17.4% | 786-0 renal -95.5% | COLO 205 colon -58.3%

O=C(CCN1C(=O)/C(=C/c2ccc(F)cc2)SC1=S)N1CCOCC1
inactive: NCI-H23 lung 67.9% | NCI-H226 lung 74.2% | NCI-H322M lung 80.2% | HOP-62 NSCLC 109% | NCI-H460 lung 68.6% | A549/ATCC NSCLC 81.5% | 786-0 renal 67.1% | COLO 205 colon 75%
active: NCI-H522 lung -79%

O=C(NN1C(=O)/C(=C/C=C/c2ccc([N+](=O)[O-])o2)SC1=S)c1ccc(Cl)cc1
active: NCI-H23 lung -86.7% | NCI-H226 lung -97.1% | NCI-H322M lung -100% | HOP-62 NSCLC -98.8% | NCI-H460 lung -72.7% | NCI-H522 lung -88.8% | A549/ATCC NSCLC -86.7% | 786-0 renal -82.3% | COLO 205 colon -94.8%

Cc1ccc(/C=C/c2n(Cc3ccc4ccccc4c3)c3ccccc3[n+]2Cc2ccc3ccccc3c2)cc1
active: NCI-H23 lung -92.4% | NCI-H226 lung -27.4% | NCI-H322M lung -98.4% | HOP-62 NSCLC -58.2% | NCI-H460 lung -77.4% | NCI-H522 lung -82.5% | A549/ATCC NSCLC -53.4% | 786-0 renal -51.6% | COLO 205 colon -64.8%

CC(=O)c1cccc(NC(=O)CCC(=O)NS(=O)(=O)c2ccc(C)cc2)c1
inactive: NCI-H23 lung 108% | NCI-H226 lung 108% | NCI-H322M lung 109% | HOP-62 NSCLC 98.6% | NCI-H460 lung 120% | NCI-H522 lung 102% | A549/ATCC NSCLC 100% | 786-0 renal 105% | COLO 205 colon 113%

O=C(N1c2ccccc2Sc2ccccc21)n1ccc2cccnc21
inactive: NCI-H23 lung 77.9% | NCI-H226 lung 81% | NCI-H322M lung 74.7% | HOP-62 NSCLC 77.5% | NCI-H460 lung 48.7% | NCI-H522 lung 56.3% | A549/ATCC NSCLC 75.8% | 786-0 renal 77.4% | COLO 205 colon 62.8%

O=C(/C=C/c1ccc(-c2ccccc2)cc1)c1nc2ccccc2n1Cc1ccc(F)cc1
inactive: NCI-H23 lung 47.5% | NCI-H322M lung 64.5% | HOP-62 NSCLC 36.1% | NCI-H460 lung 36.5% | NCI-H522 lung 64.1% | A549/ATCC NSCLC 61.9% | 786-0 renal 30.7% | COLO 205 colon 48.9%
active: NCI-H226 lung -13.9%

CCCn1cc(-c2nc(Nc3ccc(C(=O)NCCCCNc4cccc5c4C(=O)N(C4CCC(=O)NC4=O)C5=O)cc3)nc3[nH]ccc23)cn1 (configuration not stated)
active: NCI-H322M lung 7.64% | HOP-62 NSCLC -1.38% | COLO 205 colon -10.3%
inactive: NCI-H23 lung 65.3% | NCI-H226 lung 20.9% | NCI-H460 lung 107% | NCI-H522 lung 27% | A549/ATCC NSCLC 21.1% | 786-0 renal 22.9%

Cc1sc(C(NC(=O)OCCn2c([N+](=O)[O-])cnc2C)C(F)(F)Cl)nc1-c1ccc(OC(F)(F)F)cc1 (configuration not stated)
active: NCI-H23 lung -92% | NCI-H226 lung -65.2% | NCI-H322M lung -92.4% | HOP-62 NSCLC -89.7% | NCI-H460 lung -29.2% | NCI-H522 lung -86.1% | A549/ATCC NSCLC -81.3% | 786-0 renal -91.3% | COLO 205 colon -74.2%

CCCCCCn1c(O)c(N=Nc2nc(-c3cc4ccccc4oc3=O)cs2)c2ccccc21
inactive: NCI-H226 lung 67.8% | NCI-H322M lung 53.1% | HOP-62 NSCLC 39.9%
active: NCI-H23 lung -20.9% | NCI-H460 lung 5.99% | NCI-H522 lung -21.8% | A549/ATCC NSCLC -16.6% | 786-0 renal -64.8% | COLO 205 colon 4.61%

Cc1ccc(C(=O)NN2C(=O)/C(=C/C=C/c3ccc([N+](=O)[O-])o3)SC2=S)cc1
active: NCI-H23 lung -84% | NCI-H226 lung -95.6% | NCI-H322M lung -76.9% | HOP-62 NSCLC -70% | NCI-H460 lung -57.6% | NCI-H522 lung -90.7% | A549/ATCC NSCLC -76.5% | 786-0 renal -86% | COLO 205 colon -83.9%

CC(=O)Nc1ccc(-c2cn(-c3cccc(C(=O)Nc4ccc(N5CCN(C)CC5)cc4)c3)nn2)cn1
inactive: NCI-H23 lung 67.4% | NCI-H226 lung 69.1% | NCI-H322M lung 96.2% | HOP-62 NSCLC 60% | NCI-H460 lung 90.4% | NCI-H522 lung 91.8% | A549/ATCC NSCLC 76.1% | 786-0 renal 12.5% | COLO 205 colon 72%

C=CC(=O)Nc1ccc(C)c(Oc2ccc(Cl)cc2)c1
inactive: NCI-H23 lung 55.9% | NCI-H226 lung 41.7% | NCI-H322M lung 48.4% | HOP-62 NSCLC 63% | NCI-H460 lung 20.5% | A549/ATCC NSCLC 47.2% | 786-0 renal 55.1% | COLO 205 colon 55.7%
active: NCI-H522 lung 3.62%

C=C1CCC2C3(C)COC(c4cccs4)OC3CCC2(C)C1CC(Sc1ccccc1)C1=CCOC1=O (configuration not stated)
inactive: NCI-H23 lung 79.1% | NCI-H226 lung 87.7% | NCI-H322M lung 94.9% | HOP-62 NSCLC 118% | NCI-H460 lung 107% | NCI-H522 lung 65.5% | A549/ATCC NSCLC 79.7% | 786-0 renal 91.9% | COLO 205 colon 115%

CC1CN(c2oc(-c3ccc([N+](=O)[O-])cc3)nc2C#N)CC(C)O1 (configuration not stated)
inactive: NCI-H23 lung 97.9% | NCI-H226 lung 102% | NCI-H322M lung 96.9% | HOP-62 NSCLC 98.9% | NCI-H460 lung 107% | NCI-H522 lung 100% | A549/ATCC NSCLC 102% | 786-0 renal 104% | COLO 205 colon 109%
